Measurements: PubChem BioAssay AID1463 (National Center for Advancing Translational Sciences (NCATS), 2008)
The whole screen tested about 280,000 compounds, of which about 2,600 (0.93%) were called active. Not shown: some 8% with an inconclusive outcome. This is one part of a sample in which actives are shown more often than they occur. Calls follow the shape of the dose curve; as a rule, active = well fitted curve in the direction sought with a large enough effect; inconclusive = small, poorly fitted or top-dose-only effect; inactive = flat fitted curve, though single readings scatter.

Assay: Counterscreen qHTS for Inhibitors of Tau Fibril Formation, Fluorescence Polarization; also: nearly all actives have a fitted effect of over 55% in size
Settings: tau K18 P301L Alexa594 fluorescence, heparin fibrillization; series mostly up to 57.7 µM; activity change, negative = decrease: at the top concentration
Procedure, shortened: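 Human tau K18 P301L (15 uM unlabeled, 0.24 uM Alexa 594-labeled) in 100 mM sodium acetate pH 7 with 20 uM heparin, 6 hr at 37 C. ThT 30 uM added, 1 hr ambient; Alexa 594 FP and total fluorescence read at 555/632 nm.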
% is scaled to controls: 0 for no effect and ±100 for the full control effect; potency is read from the fitted curve at half-maximal effect; tags tell the direction and shape of the fitted curve or compound fluorescence and quenching.

Row | Compound | activity change, negative = decrease | Potency
1 | Cc1cc(NS(=O)(=O)c2ccc3oc(=O)c4ncn(C)c4c3c2)ccc1Br | -23.7% (inactive) | –
2 | COc1cccc(Nc2nnc(SCC(=O)N3CC(C)OC(C)C3)s2)c1 (stereo not given) | -7.2% (inactive) | –
3 | O=C(O)CCC(=O)NCc1ccc2[nH]c3c(c2c1)CCCC3 | -1.4% (inactive) | –
4 | O=C(CC(c1cccs1)N1Cc2ccccc2C1=O)Nc1ccc(F)c(F)c1 (stereo not given) | -5.76% (inactive) | –
5 | COc1ccccc1-c1n[nH]c2c1[C@H](C)CC[C@H]2C(C)C | -3.61% (inactive) | –
6 | CCOc1ccc(NC(=O)c2ncoc2-c2ccco2)cc1 | -18.1% (inactive) | –
7 | O=C(Cc1ccc(Cl)cc1)NCC(c1cccs1)S(=O)(=O)c1ccc(Cl)cc1 (stereo not given) | -21.3% (inactive) | –
8 | Nc1ccc(Nc2ccccc2)cc1 | – | 14.1 µM [quencher] (active)
9 | CCCn1c2ccccc2c2cnn(CC(=O)NCC3CCN(Cc4ccc(C)cc4)CC3)c(=O)c21 | 3.89% (inactive) | –
10 | CCc1ccc(C2C(C(=O)Nc3ccccc3)=C(C)Nc3c(C(=O)Nc4ccc(C)cc4)cnn32)cc1 (stereo not given) | -17.3% (inactive) | –
11 | O=C(Nc1cc(Cl)cc(Cl)c1)c1ccc2c(c1)N(Cc1cccc(Cl)c1)C(=O)c1ccccc1S2=O (stereo not given) | -14.3% (inactive) | –
12 | Cc1cccc(-n2ccnc2SCC(=O)Nc2cc(C(F)(F)F)ccc2Cl)c1 | -11.6% (inactive) | –
13 | CCN1/C(=C/c2ccc3ccc(C)cc3[n+]2CC)Sc2ccccc21 | -15.8% (inactive) | –
14 | COc1cc(NC(=O)Cn2nc(-c3ccc(C)c(C)c3)ccc2=O)cc(OC)c1 | -3.4% (inactive) | –
15 | O=C(CN1CCN(CC(=O)Nc2ccc3c(c2)OCO3)CC1)Nc1ccc(F)cc1 | -2.95% (inactive) | –
16 | CCn1c(-c2cc(OC)ccc2OC)csc1=Nc1c(C)n(C)n(-c2ccccc2)c1=O | 1.14% (inactive) | –
17 | S=C(NCCc1ccccc1)N1CCCCC1 | -5.45% (inactive) | –
18 | Nc1ccc(N=Nc2ccccc2Cl)c(N)n1 | – | 15.8 µM [quencher] (active)
19 | CCN(CC)CC(=O)c1c[nH]c2ccc(OC)cc12 | -29.7% (inactive) | –
20 | O=C(O)c1ccc(NC(=O)c2cn(-c3ccccc3)nc2-c2ccc(Cl)cc2)cc1 | -7.53% (inactive) | –

Row | Compound | activity change, negative = decrease | Potency
21 | CCc1c(C)nc2c(-c3ccccc3)c(C)nn2c1Nc1ccc(NC(C)=O)cc1 | – | 17.8 µM [quencher] (active)
22 | O=C(CCN1c2ccccc2Sc2ccccc21)Nc1ccccc1 | – | 11.2 µM [quencher] (active)
23 | CCCN(CCC)S(=O)(=O)c1ccc(C(=O)Nc2sc3c(c2C(=O)OC)CCN(CC)C3)cc1 | -6.21% (inactive) | –
24 | Cc1nnc(SCC(=O)NCc2ccccc2Cl)c2nn(-c3ccccc3)c(C)c12 | -3.68% (inactive) | –
25 | N#C/C(=C/c1ccc(N2CCCCC2)o1)C(=O)NCCc1c[nH]c2ccccc12 | – | 15.8 µM [quencher] (active)
26 | O=C1CCN(C(=S)NCCc2ccccc2)CC1 | 2.95% (inactive) | –
27 | CCCn1c2ccccc2c2cnn(CC(=O)N(C)c3ccccc3CC)c(=O)c21 | -16.4% (inactive) | –
28 | O=[N+]([O-])c1cc(Cl)cc(/C=N/NC(=S)Nc2cc(S(=O)(=O)N3CCOCC3)ccc2Cl)c1O | – | 8.91 µM [quencher] (active)
29 | CCOc1cc(C2C(C(=O)Nc3ccc(OC)cc3)=C(C)Nc3nc(SC)nn32)ccc1O (stereo not given) | -21.9% (inactive) | –
30 | COc1ccc(S(=O)(=O)c2cn(C)c3cc(N4CCCCC4)c(F)cc3c2=O)cc1 | -3.74% (inactive) | –
31 | CCOC(=O)c1c(NC(C)=O)c2c3c(sc2n1Cc1c(C)cc(C)cc1C)CCCC3 | 1.76% (inactive) | –
32 | CCc1ccc(NC(=O)c2sc3nc4c(cc3c2N)CN(CC)CC4)cc1 | – | 20 µM [quencher] (active)
33 | CCOc1ccc(N(CC)C(=O)c2noc3c2COc2ccc(C)cc2-3)cc1 | -0.276% (inactive) | –
34 | CN(C)CCCn1c(-c2ccc(Cl)cc2)csc1=Nc1ccccc1 | -11.9% (inactive) | –
35 | COc1ccc(-c2csc(NC(=O)c3ccc(N4C(=O)CCC4=O)cc3)n2)cc1OC | -6.64% (inactive) | –
36 | O=C1Cc2cc(S(=O)(=O)Nc3ccc(OC(F)(F)F)cc3)cc3c2N1CCC3 | -22.8% (inactive) | –
37 | CCCCN(CC)CCCNC(=O)c1nn(C)c2c1CSc1ccccc1-2 | -8.6% (inactive) | –
38 | CCOC(=O)C1CCCN(C(=O)c2ccc(-n3ccc4ccccc43)s2)C1 (stereo not given) | -5.78% (inactive) | –
39 | CCc1ccc(NC(=O)C2CCCN2S(=O)(=O)c2ccc3nc(-c4ccccc4)[nH]c3c2)cc1 (stereo not given) | – | 25.1 µM [quencher] (active)
40 | Cn1c(=O)c2c(nc(SCC(=O)Nc3ccc(F)cc3)n2Cc2ccccc2)n(C)c1=O | -23.1% (inactive) | –

Row | Compound | activity change, negative = decrease | Potency
41 | O=C1CN(C(=O)Nc2ccccc2C(F)(F)F)C(c2ccccc2)c2c(sc3c2CCCC3)N1 (stereo not given) | -4.27% (inactive) | –
42 | O=S(=O)(c1ccc2nc(N3CCN(c4cccc(Cl)c4)CC3)ccc2c1)N1CCCCC1 | -10.5% (inactive) | –
43 | CCc1ccc(NC(=O)Cn2nc(C)c([N+](=O)[O-])c2C)cc1 | -4.39% (inactive) | –
44 | COc1ccc(Nc2nc(Cl)nc(NCc3ccco3)n2)cc1 | -5.38% (inactive) | –
45 | COc1ccc(/C=N/Nc2nc3ccccc3o2)cc1OC | -22.7% (inactive) | –
46 | CCNC(=O)N1c2ccccc2Sc2ccccc21 | 0.177% (inactive) | –
47 | CSc1nc(=O)c2c(n1C)NC(=O)CC2c1ccccc1OC(C)C (stereo not given) | 6.57% (inactive) | –
48 | O=C(Nc1c2c(nc3ccccc13)CCCC2)c1ccccc1Br | -1.32% (inactive) | –
49 | CCOc1cccc(NC(=O)CC#N)c1 | -0.295% (inactive) | –
50 | COc1cccc(N2CCN(C(=O)CCCCCn3c(=O)[nH]c4ccccc4c3=O)CC2)c1 | -25.4% (inactive) | –
51 | O=C(CSc1nc2ccccc2s1)Nc1ccc(C(=O)O)cc1 | -1.03% (inactive) | –
52 | Cc1cc(C)cc(NC(c2nnc(-c3cccc(F)c3)o2)c2ccc(F)cc2Cl)c1 (stereo not given) | -16.8% (inactive) | –
53 | COc1ccccc1CSc1ncc(-c2ccc([N+](=O)[O-])cc2)[nH]1 | – | 28.2 µM [quencher] (active)
54 | Cc1cc(C)cc(NC(=S)NCCc2c[nH]c3ccccc23)c1 | – | 15.8 µM [quencher] (active)
55 | Cc1cc(Nc2ccccc2)n(C(=O)c2ccc(N)cc2)n1 | – | 25.1 µM [quencher] (active)
56 | Fc1ccc2[nH]c3c(N4CCSCC4)ncnc3c2c1 | – | inactive
57 | CCOC(=O)c1[nH]c(C)c(CCC(=O)N2CCN(c3ccccc3)CC2)c1C | 0.33% (inactive) | –
58 | COc1ccc(CNC(=O)CCCn2nc(C)c([N+](=O)[O-])c2C)cc1 | -4.84% (inactive) | –
59 | Cn1nnc2c(N3CCN(c4ccccc4)CC3)ncnc21 | -2.02% (inactive) | –
60 | O=C(COc1ccccc1)NCc1ccc2c(c1)CCN2C(=O)c1ccc(F)cc1 | -9.29% (inactive) | –
